Reference: ChEMBL document CHEMBL4513141, “CO-ADD screening of NIH (USA) - Clinical Collection” (2021)
The whole screen tested about 23,000 compounds, of which about 30 (0.1%) showed an effect of 50% or more. Shown is part of a subset that was picked to be rich in strong results. Entries with a potency or affinity are not part of this list.

system: Pseudomonas aeruginosa; settings: Concentration 20 uM; ASSAY_TEST Inhibition of Bacterial Growth; detection method Absorption (OD600); MEDIA CAMHB; plate type 384well; NBS; CORNING #3640; time 18 hr

Compound	Inhibition
Cn1c(=O)c2nc[nH]c2n(C)c1=O.O [THEOPHYLLINE]	16.98%
CN1C(=O)CN=C(c2ccccc2)c2cc(Cl)ccc21 [DIAZEPAM]	6.74%
Cc1nnc2n1-c1ccc(Cl)cc1C(c1ccccc1)=NC2 [ALPRAZOLAM]	52.22%
Cc1ncc2n1-c1ccc(Cl)cc1C(c1ccccc1F)=NC2.Cl [MIDAZOLAM HYDROCHLORIDE]	11.86%
